Data: PubChem BioAssay (Tox21)
“And” between values parts separate entries of the source, which are not always exact repeats. Equal values may be shown once. Records with an inconclusive call do not appear. A call without a number means that no potency is given here. Some compounds were tested as several samples or in several runs, with calls that do not always agree. The source made the active and inactive calls. Unless noted, the call rests on the fitted dose curve.

Test system: not listed separately
Test: p53 small molecule agonists, cell-based qHTS assay (AID 1963582; active means well fitted activation curve with a large enough effect in the signal ratio in the repeat runs, not every such curve was filed as active; the % refers to the signal ratio)
Conditions: HCT-116 p53RE-bla reporter, beta-lactamase FRET ratio, 16 h; series mostly up to 66 µM; activation: at the top concentration
In short: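 Agonist activity was scored from beta-lactamase FRET fluorescence in p53RE-bla cells treated 16 h at 37 C with compounds in DMSO, substrate incubation being 2 h at room temperature.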

Row | SMILES | activation | Potency
1 | O=C(NCc1cccnc1)Nc1ccc([N+](=O)[O-])cc1 | -2.7% (inactive) | –
2 | ClC1=C(Cl)[C@]2(Cl)[C@@H]3[C@@H](Cl)[C@H](Cl)C[C@@H]3[C@@]1(Cl)C2(Cl)Cl | 0.194% (inactive) | –
3 | CC(C)OC(=O)Nc1cccc(Cl)c1 | 2.45% (inactive) | –
4 | COc1cc(OC)nc(NC(=O)NS(=O)(=O)c2ncccc2C(=O)N(C)C)n1 | -0.101% (inactive) | –
5 | O=C(Cl)CCl | 0.428% (inactive) | –
6 | NC(=O)CF | 0.848% (inactive) | –
7 | CC(=[OH+])/C=C(/C)[O-].CC(=[OH+])/C=C(\C)[O-].CC(=[OH+])/C=C(\C)[O-].[Al] | -2.98% (inactive) | –
8 | Cc1ccc(CCl)cc1 | -0.91% (inactive) | –
9 | CC(C)(C)OOC(=O)c1ccccc1 | – | inactive
10 | Nc1ccc(-c2ccc(N)cc2)cc1 | – | inactive
11 | COP(N)(=O)SC (stereo not drawn) | – | inactive
12 | NC(=O)O | 1.09% (inactive) | –
13 | O=C(CBr)c1ccc(O)cc1 | -0.791% (inactive) | –
14 | CCCCCCCCOC(=O)c1ccccc1C(=O)OCCCCCCCC | – | inactive
15 | CCCCCCCCCCCCCl | – | inactive
16 | COP(=S)(OC)SCN1C(=O)c2ccccc2C1=O | – | inactive
17 | OCC1CO1 (stereo not drawn) | – | inactive
18 | CCOP(=S)(OCC)SCCSCC | – | inactive
19 | COc1ccc2c3c1O[C@H]1[C@@H](O)C=C[C@H]4[C@@H](C2)N(C)CC[C@@]341 | -3.35% (inactive) | –
20 | Oc1ccc(Cl)cc1Cc1ccccc1 | -4.07% [at 30.3 µM] (inactive) | –
21 | Cc1ccc(Cl)c(O)c1 | 0.253% [at 30.3 µM] (inactive) | –
22 | CCN(CC)N=O | – | inactive

Biological target: 5-hydroxytryptamine receptor 2A (Homo sapiens) (UniProt P28223)
Test: 5-hydroxytryptamine receptor 2A (HTR2A) small molecule antagonists, cell-based qHTS assay (AID 1963586); further: nearly all actives have a fitted effect of over 45% in size; further: potency means the concentration at half of the fitted maximal effect
Conditions: HTR2A-CHO cells, DOI-induced calcium flux, fluorescence; series mostly up to 61.5 µM; activity, negative = inhibition: at the top concentration
In short: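 Antagonist-mode intracellular calcium assay: DOI (4 nM) added after 5 min compound pre-incubation at room temperature to dye-loaded HTR2A-CHO cells. Fluorescence followed for 3 min, sampled every second.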

5-hydroxytryptamine receptor 2A (Homo sapiens), sequence (P28223 whole entry, looked up): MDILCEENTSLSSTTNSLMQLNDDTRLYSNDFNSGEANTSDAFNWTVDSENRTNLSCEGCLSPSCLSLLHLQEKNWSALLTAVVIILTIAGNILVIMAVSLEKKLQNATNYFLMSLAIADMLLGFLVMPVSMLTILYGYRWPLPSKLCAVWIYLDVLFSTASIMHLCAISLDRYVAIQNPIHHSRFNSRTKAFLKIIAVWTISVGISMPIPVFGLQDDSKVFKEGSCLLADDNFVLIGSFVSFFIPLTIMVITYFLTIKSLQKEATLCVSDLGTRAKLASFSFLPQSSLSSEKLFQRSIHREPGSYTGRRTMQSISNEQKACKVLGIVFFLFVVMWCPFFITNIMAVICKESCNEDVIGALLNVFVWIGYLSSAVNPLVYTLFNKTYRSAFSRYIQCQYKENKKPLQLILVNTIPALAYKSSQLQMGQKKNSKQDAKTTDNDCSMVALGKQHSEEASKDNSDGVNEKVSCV

Row | SMILES | Potency | activity, negative = inhibition
23 | O=C(NCc1cccnc1)Nc1ccc([N+](=O)[O-])cc1 | 3.75 µM (active) | –
24 | ClC1=C(Cl)[C@]2(Cl)[C@@H]3[C@@H](Cl)[C@H](Cl)C[C@@H]3[C@@]1(Cl)C2(Cl)Cl | – | -13% (inactive)
25 | CNC(=O)CSP(=S)(OC)OC | inactive | –
26 | CCOP(=O)(O)OCC (tested in a mixture with another compound) | inactive | –
27 | C=CCc1ccc(OC)cc1 | inactive | –
28 | Oc1ccc(C(c2ccc(O)cc2)(C(F)(F)F)C(F)(F)F)cc1 | 37.5 µM (active) | –
29 | COc1cc(OC)nc(NC(=O)NS(=O)(=O)c2ncccc2C(=O)N(C)C)n1 | – | 8.58% (inactive)
30 | O=C(Cl)CCl | – | 15.3% (inactive)
31 | NC(=O)CF | – | -1.5% (inactive)
32 | CC(=[OH+])/C=C(/C)[O-].CC(=[OH+])/C=C(\C)[O-].CC(=[OH+])/C=C(\C)[O-].[Al] | – | -22.4% (inactive)
33 | Cc1ccc(CCl)cc1 | – | -7.94% (inactive)
34 | Nc1ccc(-c2ccc(N)cc2)cc1 | inactive | –
35 | COP(N)(=O)SC (stereo not drawn) | inactive | –
36 | Cc1ccc([N+](=O)[O-])cc1C | inactive | –
37 | NC(=O)O | – | 2.32% (inactive)
38 | Clc1cccc(Cl)c1 | inactive | –

Row | SMILES | Potency | activity, negative = inhibition
39 | CC(COc1ccc(Oc2ccccc2)cc1)Oc1ccccn1 (stereo not drawn) | – | 1.77% (inactive)
40 | Cn1c(-c2ccccc2)cc(-c2ccccc2)[n+]1C | inactive | –
41 | O=C1CCCN1 | inactive | –
42 | O=S(=O)(O)OOS(=O)(=O)O | inactive | –
43 | CCCCCCCCCCCCCl | inactive | –
44 | COP(=S)(OC)SCN1C(=O)c2ccccc2C1=O | inactive | –
45 | O=c1[nH]c(=O)n(Cl)c(=O)n1Cl | inactive | –
46 | CCOP(OCC)OCC | inactive | –
47 | OCC1CO1 (stereo not drawn) | inactive | –
48 | CCOP(=S)(OCC)SCCSCC | inactive | –
49 | COP(=S)(OC)Oc1ccc([N+](=O)[O-])cc1 | inactive | –
50 | COc1ccc2c3c1O[C@H]1[C@@H](O)C=C[C@H]4[C@@H](C2)N(C)CC[C@@]341 | inactive | –
51 | Oc1ccc(Cl)cc1Cc1ccccc1 | inactive | –
52 | C=C(Cl)CCl | – | 13% (inactive)
53 | Cc1ccc(Cl)c(O)c1 | – | 7.95% [at 28.5 µM] (inactive)

Biological target: 5-hydroxytryptamine receptor 2A (Homo sapiens) (UniProt P28223)
Test: 5-hydroxytryptamine receptor 2A (HTR2A) small molecule agonists, cell-based qHTS assay (AID 1963587); further: nearly all actives have a fitted effect of over 30% in size; further: potency means the concentration at half of the fitted maximal effect
Conditions: HTR2A-CHO cells, calcium flux fluorescence, agonist mode; series mostly up to 76.8 µM; activation: at the top concentration
In short: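 Kinetic calcium-flux fluorescence (2 min, 1 sec intervals) after compound addition in agonist mode. HTR2A-CHO cells were cultured 18 h, then dye-loaded 1 h at 37 C.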

Row | SMILES | activation | Potency
54 | O=C(NCc1cccnc1)Nc1ccc([N+](=O)[O-])cc1 | -5.86% (inactive) | –
55 | ClC1=C(Cl)[C@]2(Cl)[C@@H]3[C@@H](Cl)[C@H](Cl)C[C@@H]3[C@@]1(Cl)C2(Cl)Cl | -0.279% (inactive) | –
56 | CNC(=O)CSP(=S)(OC)OC | – | inactive
57 | CCOP(=O)(O)OCC (tested in a mixture with another compound) | – | inactive and 19.3 µM (active)
58 | CC(C)OC(=O)Nc1cccc(Cl)c1 | – | inactive
59 | C=CCc1ccc(OC)cc1 | – | inactive
60 | COc1cc(OC)nc(NC(=O)NS(=O)(=O)c2ncccc2C(=O)N(C)C)n1 | -0.504% (inactive) | –
61 | O=C(Cl)CCl | -0.17% (inactive) | –
62 | NC(=O)CF | 0.564% (inactive) | –
63 | CC(=[OH+])/C=C(/C)[O-].CC(=[OH+])/C=C(\C)[O-].CC(=[OH+])/C=C(\C)[O-].[Al] | -0.0262% (inactive) | –
64 | Cc1ccc(CCl)cc1 | 5.15% (inactive) | –
65 | CC(C)(C)OOC(=O)c1ccccc1 | – | inactive
66 | Nc1ccc(-c2ccc(N)cc2)cc1 | – | inactive
67 | COP(N)(=O)SC (stereo not drawn) | – | inactive
68 | Cc1ccc([N+](=O)[O-])cc1C | – | inactive
69 | NC(=O)O | -2.82% (inactive) | –
70 | Clc1cccc(Cl)c1 | – | inactive
71 | CC(COc1ccc(Oc2ccccc2)cc1)Oc1ccccn1 (stereo not drawn) | 0.248% (inactive) | –

Row | SMILES | activation | Potency
72 | O=C(CBr)c1ccc(O)cc1 | 1.07% (inactive) | –
73 | Cn1c(-c2ccccc2)cc(-c2ccccc2)[n+]1C | – | inactive
74 | O=C1CCCN1 | – | inactive
75 | CCCCCCCCCCCCCCCC[N+](C)(C)C | – | 18.8 µM (active) and 38.9 µM (active)
76 | O=S(=O)(O)OOS(=O)(=O)O | – | inactive
77 | CCCCCCCCOC(=O)c1ccccc1C(=O)OCCCCCCCC | – | inactive
78 | CCCCCCCCCCCCCl | – | inactive
79 | COP(=S)(OC)SCN1C(=O)c2ccccc2C1=O | – | inactive
80 | O=c1[nH]c(=O)n(Cl)c(=O)n1Cl | – | inactive
81 | CCOP(OCC)OCC | – | inactive
82 | OCC1CO1 (stereo not drawn) | – | inactive
83 | CCOP(=S)(OCC)SCCSCC | – | inactive
84 | COP(=S)(OC)Oc1ccc([N+](=O)[O-])cc1 | – | inactive
85 | COc1ccc2c3c1O[C@H]1[C@@H](O)C=C[C@H]4[C@@H](C2)N(C)CC[C@@]341 | – | inactive
86 | Oc1ccc(Cl)cc1Cc1ccccc1 | – | 44.2 µM (active) and inactive
87 | C=C(Cl)CCl | 4.53% (inactive) | –
88 | Cc1ccc(Cl)c(O)c1 | -0.1% [at 35.6 µM] (inactive) | –
